Shown is part of a subset that was picked to be rich in hits.
ERp5 inh: inhibitors of human ERp5; Q15084; ERp5 insulin aggregation, absorbance 650 nm, 90 min; inhibition, % at 9.99 µM; 0.05% of 350,000 active; AID 651711;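 active = mean replicate inhibition above about 25%, with every replicate also reaching it, limit read from the data, passing the limit was not always enough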
PglD inh: inhibitors of Campylobacter jejuni PglD acetyltransferase. purified PglD enzyme, DTNB colorimetric CoA detection. inhibition, % at 12.5 µM. 0.098% of 360,000 active; in the data active = inhibition above about 16%, passing the limit was not always enough
NRP1-CendR mod: modulators of CendR peptide binding to human neuropilin-1. inhibition, % at 25 µM. 0.85% of 360,000 active. O14786. AID 602438. FAM-RPARPAR peptide binding to NRP-1, fluorescence polarization;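 active = inhibition or corrected inhibition above about 18%, plus a signal ratio from 0.5 to 1.5, limit read from the data, passing the limit was not always enough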
PDI inh: inhibitors of human protein disulfide isomerase; P07237; inhibition, % at 10 µM; AID 588391; PDI insulin aggregation turbidity, A650, 90 min; 0.052% of 350,000 active;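 active = mean inhibition across replicates of 30% or more, whatever share of single replicates reach that level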
ARNT TACC3 PPI: ARNT/TACC3 interaction disruption | Q9Y6A5 | AlphaScreen His-ARNT PAS-B/GST-TACC3 binding, luminescence; TACC3 fragment carries E629A point mutation | inhibition, % at 9.99 µM | 0.66% of 390,000 active;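 active = mean inhibition of replicates at least 50% and at least half of replicates each reaching 50%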
ALR H2O2 inh: human ALR oxidase inhibition via reduced H2O2. 3.8% of 290,000 active. AID 485317. inhibition, % (no concentration beside the values). P55789. purified ALR, DTT oxidation, H2O2 HRP-luminol luminescence;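 active = mean replicate inhibition above about 79%, with every replicate also reaching it, limit read from the data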
A number is an active result; - = inactive; . = no result given.

SMILES	ERp5 inh	PglD inh	NRP1-CendR mod	PDI inh	ARNT TACC3 PPI	ALR H2O2 inh
CCCn1cnc2c1c(=O)n(CCCCC(C)=O)c(=O)n2C	-	-	32	-	-	-
O=C(CCC(=O)N1CCCC(Nc2ccccc2)C1)c1ccc(F)cc1 (stereo unspecified)	-	-	-	-	-	98.6
CCN(C(=O)CSc1nnc(-c2c[nH]c3ccccc23)n1C1CC1)C1CCS(=O)(=O)C1 (stereo unspecified)	-	-	-	-	-	-
O=c1c2ccccc2c2ccccc2c(=O)n1CC1CCCO1 (stereo unspecified)	.	-	-	-	-	99
CCC(=O)N1C[C@@H](C)[C@H](OC)CN(C)C(=O)c2cc(NS(=O)(=O)CC)ccc2OC[C@@H]1C	-	-	.	.	-	.
CCN(CC)C(=O)CC(c1ccc(N(C)C)cc1)c1c(OC)cc(OC)c2ccc(=O)oc12 (stereo unspecified)	-	-	-	-	-	98
C[C@H](CO)N1C[C@H](C)[C@H](CN(C)C)Oc2ncc(-c3cccnc3)cc2C1=O	-	-	.	.	-	.
O=C(NN=Cc1ccccc1O)C1CC1	-	-	-	-	38.7	.
O=C(CSc1cccc2cccnc12)Nc1ccccc1F	-	-	-	-	58.5	-
C/C=C/c1cccc(-c2nc(C(=O)N3CCCCC3)cc3c2[C@H](CCO)N(C(=O)NC(C)C)C3)c1	-	.	22	.	.	.
S=c1[nH]nc(C2CCCCC2)n1/N=C/c1cccs1	.	-	-	-	-	96
CN(C)C(=O)C[C@@H]1CC[C@H]2[C@@H](COC[C@@H](O)CN2S(=O)(=O)c2ccccc2)O1	-	-	.	.	-	.
N=c1oc2ccccc2cc1-c1nc2ccccc2c(=O)[nH]1	-	-	-	-	-	94
CCCCC1(C)OC(=O)C(=Cc2ccc(-c3ccc(Cl)c(C(=O)O)c3)o2)C(=O)O1 (stereo unspecified)	-	.	-	-	-	98
COc1ccc2c3c([nH]c2c1)[C@H](CO)N(Cc1ccccc1F)CC31CCN(C(=O)C2CCOCC2)CC1	-	.	.	.	.	.
Cc1ccc(NC(=S)NCCSc2ccc(Cl)cc2)cc1	-	.	-	-	-	-
CO[C@H]1CN(C)C(=O)c2ccc(NS(=O)(=O)c3ccccc3)cc2OC[C@H](C)N(Cc2cccnc2)C[C@@H]1C	-	-	.	.	-	.
C[C@H](CO)N1C[C@H](C)[C@@H](CN(C)C(=O)c2ccccn2)Oc2cc(C#CC3CC3)ccc2S1(=O)=O	-	-	.	.	-	.
Cn1c(-c2ccc(N)cc2)nc2ccccc21	.	-	-	-	-	-
Nc1nc(-c2ccccc2Br)cs1	.	-	-	-	-	98.0
C=C(C)CSc1nc2sc3c(c2c(=O)n1-c1ccc(OC)cc1)CCN(C)C3	-	.	.	.	.	-
COc1ccc(OC)c(S(=O)(=O)Nc2ccccc2O)c1	-	.	-	-	-	98.7
CNC(=O)C[C@@H]1CC[C@@H]2[C@H](COc3ccc(NC(=O)Nc4cc(C)cc(C)c4)cc3C(=O)N2C)O1	.	-	.	.	-	.
O=C(NN1C(=O)/C(=C/c2ccc(O)cc2)SC1=S)c1cccc(O)c1	-	-	-	-	-	99
COC(C/C=C\[C@H](O)COCc1ccccc1)OC	-	-	25	-	-	-
SMILES	ERp5 inh	PglD inh	NRP1-CendR mod	PDI inh	ARNT TACC3 PPI	ALR H2O2 inh
CN(C)c1ccc(CNc2ccc3c(c2)ncn3C)cc1	.	.	.	.	.	99
C[C@@H]1CCCCO[C@@H](CN(C)S(C)(=O)=O)[C@H](C)CN([C@@H](C)CO)C(=O)c2cc(NC(=O)C3CCCCC3)ccc2O1	-	-	.	.	-	.
O=C(Nc1nnc(SCc2ccccc2)s1)C1=COCCO1	-	-	24	-	-	-
CC(=O)C1=C(c2ccccc2)NC(=O)NC1c1ccc(O)c(O)c1 (stereo unspecified)	-	.	-	-	-	99
Cc1ccc2oc(=O)c(/C=C(\O)c3ccccc3)nc2c1	-	.	41.6	-	-	98.2
Cc1noc(C)c1NC(=O)Nc1ccc2c(c1)C(=O)N([C@H](C)CO)C[C@@H](C)[C@@H](CN(C)CC1CCCCC1)OCCCC[C@H](C)O2	-	-	.	.	-	.
Cn1c(SCC(=O)N/N=C/c2cccs2)nc2ccccc21	.	-	-	-	-	-
Cc1ccc(S(=O)(=O)CCC(=O)OCc2ccccc2F)cc1	-	.	-	-	-	.
Cc1ccc(C(=O)NCC(c2ccco2)N2CCc3ccccc32)cc1 (stereo unspecified)	-	-	-	-	-	77
O=C1C(C=NC2CC2)=C(O)c2ccccc21	.	-	-	-	-	-
COCc1c(C(=O)N2CCN(Cc3ccc(C#N)cc3)CC2)oc2ccccc12	-	-	-	-	-	-
COCc1cn(CC[C@H]2CC[C@H](NC(=O)c3ccncc3)[C@@H](CO)O2)nn1	-	-	.	.	-	.
c1coc(-c2nnc(SCc3cn4ccccc4n3)o2)c1	.	-	-	-	-	-
CCN1[C@@H]2c3ccc(/C=C/c4ccccc4)c(=O)n3C[C@H]1[C@H](CO)[C@H]2C(=O)NC1Cc2ccccc2C1	-	.	.	.	.	.
Cc1noc(C)c1NC(=O)Nc1cccc2c1O[C@@H](CN(C)S(C)(=O)=O)[C@@H](C)CN([C@H](C)CO)C2=O	-	-	.	.	-	.
O=C(CCC(=O)N1CCOc2ccccc21)N1CCN(c2ccccc2)CC1	-	-	-	.	-	98
CO[C@H]1CN(C)C(=O)c2cccc(C#N)c2OCC[C@@H]2CC[C@@H](OC)[C@H](CN(C)C(=O)[C@@H]1C)O2	-	-	.	.	-	.
CCCNC(=O)C(Cc1ccccc1)NC(=O)Cc1ccccc1 (stereo unspecified)	-	-	-	-	-	-
COCC(=O)N1[C@H](C(=O)N2CCCCC2)[C@@H](CO)[C@@H]2Cn3c(ccc(C4=CCCCC4)c3=O)[C@@H]21	-	-	.	.	-	.
C[C@@H]1CN([C@@H](C)CO)C(=O)c2c(c3ccccc3n2C)-c2ccccc2CO[C@H]1CN(C)S(=O)(=O)c1cn(C)cn1	-	-	.	.	-	.
Cc1ccccc1Nc1c(-c2ccc(N3CCOCC3)cc2)nc2ncccn12	-	.	-	-	-	98
O=C1c2cccc3cccc(c23)C(=O)N1Cc1cccnc1	-	.	-	-	-	-
C[C@@H]1CN([C@H](C)CO)C(=O)Cc2cc(NS(C)(=O)=O)ccc2O[C@@H]1CN(C)S(=O)(=O)c1ccc(Cl)cc1	-	-	.	.	-	.
CCOC(=O)c1c(N)sc(C(=O)N2CCCCCC2)c1C	.	-	-	-	-	82.9
CCN(CC)CCCN1C=C2C(=O)C(C)(OC(=O)C3CCCC3)C(=O)C(c3ccccc3)=C2C=C1CCCC(=O)OC (stereo unspecified)	-	-	36	-	-	.
O=C1CN(S(=O)(=O)Cc2ccccc2)C[C@H]2[C@H](c3ccc(C#Cc4ccc(F)cc4)cc3)[C@@H](CO)N12	-	.	.	.	.	.
